PubChem BioAssay (NCI)
This is part of a sample that, as a whole, favours compounds with a hit. Of some 79,000 tested, about 15% had one in any assay. Active and inactive are the calls of the source. Rule as the data show it: active = growth inhibition above about 70%; inactive = the rest.

Tests used:
[1] = NCI Yeast Anticancer Drug Screen. Data for the rad52 strain (AID 147);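 also: 0% = growth of vehicle-treated control cultures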; details: S. cerevisiae rad52 mutant growth inhibition, stronger effect = higher value
In short: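 Read-out: growth inhibition versus vehicle-treated controls. Cells were a DNA repair-deficient yeast strain treated with compounds.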

[2] = NCI Yeast Anticancer Drug Screen. Data for the wt1 strain (AID 149);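 also: 0% = growth of vehicle-treated wt1 cultures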; details: S. cerevisiae wt1 strain (SPY 50644) growth inhibition, stronger effect = higher value
In short: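 Measured: growth of wt1 yeast under compound versus vehicle treatment, reported as inhibition.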

[3] = NCI Yeast Anticancer Drug Screen. Data for the rad50EPP+ strain (AID 151);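 also: 0% = growth of vehicle-treated control cultures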; details: S. cerevisiae rad50 mutant strain, stronger effect = higher value
In short: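 Growth inhibition read against vehicle controls in rad50EPP+ yeast, a strain altered in DNA damage repair, after compound exposure.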

[4] = NCI Yeast Anticancer Drug Screen. Data for the mgt1 strain (AID 153); details: S. cerevisiae mgt1 mutant growth inhibition, stronger effect = higher value
In short: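 mgt1 yeast grown with test compound; read-out is growth inhibition versus vehicle-treated cultures.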

[5] = NCI Yeast Anticancer Drug Screen. Data for the rad50 strain (AID 155);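 also: 0% = growth of vehicle-only cultures of the same strain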; details: S. cerevisiae rad50 strain growth inhibition, stronger effect = higher value
In short: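 Growth of the mutant yeast was measured after compound exposure and referenced to vehicle-treated cultures.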

[6] = NCI Yeast Anticancer Drug Screen. Data for the mec2-1 strain (AID 157); details: S. cerevisiae mec2-1 strain, stronger effect = higher value
In short: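 Yeast mec2-1 mutant treated with compound. Readout: growth inhibition vs vehicle controls.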

[7] = NCI Yeast Anticancer Drug Screen. Data for the rad14 strain (AID 159);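 also: 0% = growth of vehicle-treated control cultures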; details: S. cerevisiae rad14 strain growth inhibition, stronger effect = higher value
In short: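 Here, inhibition of yeast growth was measured after compound exposure, using a strain with a genetic defect in DNA damage repair and vehicle-treated cultures as the reference.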

[8] = NCI Yeast Anticancer Drug Screen. Data for the sgs1 mgt1 strain (AID 161);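 also: 0% = growth of cultures given vehicle only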; details: S. cerevisiae sgs1 mgt1 strain, stronger effect = higher value
In short: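 Inhibition of yeast growth, normalised to vehicle-treated controls, is reported for a strain bearing genetic alterations in DNA damage repair.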

[9] = NCI Yeast Anticancer Drug Screen. Data for the CLN2oe strain (AID 163);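 also: 0% = growth of vehicle-only control cultures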; details: S. cerevisiae CLN2oe strain, stronger effect = higher value
In short: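 Read-out: yeast growth inhibition, expressed relative to vehicle-only controls. The strain bears an engineered cell-cycle alteration.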

[10] = NCI Yeast Anticancer Drug Screen. Data for the cln2 rad14 strain (AID 165);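 also: 0% = growth equal to vehicle treated cultures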; details: S. cerevisiae cln2 rad14 strain, stronger effect = higher value
In short: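 cln2 rad14 yeast strain; compound exposure; growth inhibition read vs vehicle controls.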

[11] = NCI Yeast Anticancer Drug Screen. Data for the bub3 strain (AID 167); details: S. cerevisiae bub3 mutant strain, stronger effect = higher value
In short: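 Whole-cell yeast assay. The mutant strain was incubated with compounds, and growth inhibition was determined by comparison with vehicle-treated cells.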

[12] = NCI Yeast Anticancer Drug Screen. Data for the wt2 strain (AID 169);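 also: 0% = growth of vehicle-treated yeast cultures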; details: S. cerevisiae wt2 strain growth inhibition, stronger effect = higher value
In short: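 Read-out: growth inhibition versus vehicle-treated control cultures after compound exposure of the yeast strain.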

[13] = NCI Yeast Anticancer Drug Screen. Data for the mlh1 strain (AID 171);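 also: 0% = growth of vehicle-treated control cultures of the same strain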; details: S. cerevisiae mlh1 strain growth inhibition, stronger effect = higher value
In short: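 Read-out: growth inhibition versus vehicle controls. Strain: engineered yeast with a defined DNA repair or cell cycle defect, compound-treated.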

[14] = NCI Yeast Anticancer Drug Screen. Data for the sgs1 strain (AID 173);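 also: 0% = growth of vehicle-only control cultures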; details: S. cerevisiae sgs1 mutant, stronger effect = higher value
In short: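 Read-out: yeast growth inhibition relative to vehicle controls, following compound exposure of a strain with a defined DNA repair/cell cycle alteration.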

[15] = NCI Yeast Anticancer Drug Screen. Data for the mlh1 rad18 strain (AID 175); details: S. cerevisiae mlh1 rad18 strain growth inhibition, stronger effect = higher value
In short: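 Yeast w/ defined DNA-repair lesions; compound exposure; growth vs vehicle controls → % inhibition.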

[16] = NCI Yeast Anticancer Drug Screen. Data for the rad18 strain (AID 177); details: S. cerevisiae rad18 mutant growth inhibition, stronger effect = higher value
In short: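 Readout: growth inhibition vs vehicle controls. Cells: genetically altered yeast strain, DNA repair defect.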

[17] = at 5.0 µM (retest, dose inferred, filed as 0.5)
[18] = at 50.0 µM (retest, dose inferred, filed as 5.0)

Measured: growth inhibition

COc1ccc([N+](=O)[O-])c2c(NCCCN(C)C)c3ccccc3nc12
active: [1]; at 33.0 µM 72% | [1]; at 100.0 µM 89% | [5]; [18] 90% | [5]; at 100.0 µM 71% | [6]; [18] 99% | [6]; at 100.0 µM 85% | [7]; at 33.0 µM 80% | [7]; at 100.0 µM 94% | [8]; [18] 79% | [10]; [18] 98% | [11]; [17] 91% | [11]; [18] 100% | [14]; at 33.0 µM 83% | [14]; at 100.0 µM 90% | [15]; [18] 98% | [16]; at 3.7 µM 82% | [16]; at 11.0 µM 90% | [16]; at 33.0 µM 93% | [16]; at 100.0 µM 95%
inactive: [1]; at 1.2 µM 15% | [1]; at 3.7 µM 30% | [1]; at 11.0 µM 58% | [2]; at 1.2 µM 1% | [2]; at 3.7 µM 1% | [2]; at 11.0 µM 3% | [2]; at 33.0 µM 9% | [2]; at 100.0 µM 23% | [3]; at 1.2 µM -3% | [3]; at 3.7 µM 3% | [3]; at 11.0 µM 13% | [3]; at 33.0 µM 22% | [3]; at 100.0 µM 45% | [4]; at 1.2 µM 2% | [4]; at 3.7 µM 2% | [4]; at 11.0 µM 6% | [4]; at 33.0 µM 10% | [4]; at 100.0 µM 42% | [5]; at 1.2 µM 5% | [5]; at 3.7 µM -1% | [5]; [17] 16% | [5]; at 11.0 µM 11% | [5]; at 33.0 µM 50% | [5]; at 50.0 µM 49.1% | [6]; at 1.2 µM 4% | [6]; at 3.7 µM 4% | [6]; [17] -3% | [6]; at 11.0 µM 12% | [6]; at 33.0 µM 47% | [6]; at 50.0 µM 12.9% | [7]; at 1.2 µM 4% | [7]; at 3.7 µM 10% | [7]; at 11.0 µM 29% | [8]; [17] 5% | [8]; at 50.0 µM 46.8% | [9]; at 1.2 µM -3% | [9]; at 3.7 µM 3% | [9]; at 11.0 µM 2% | [9]; at 33.0 µM 8% | [9]; at 100.0 µM 25% | [10]; [17] 42% | [10]; at 50.0 µM 66.2% | [11]; at 1.2 µM -2% | [11]; at 3.7 µM -2% | [11]; at 11.0 µM -4% | [11]; at 33.0 µM 1% | [11]; at 50.0 µM -29% | [11]; at 100.0 µM 9% | [12]; at 1.2 µM 1% | [12]; at 3.7 µM 2% | [12]; at 11.0 µM 5% | [12]; at 33.0 µM 17% | [12]; at 100.0 µM 38% | [13]; at 1.2 µM 0% | [13]; at 3.7 µM 2% | [13]; at 11.0 µM 4% | [13]; at 33.0 µM 19% | [13]; at 100.0 µM 45% | [14]; at 1.2 µM 12% | [14]; at 3.7 µM 31% | [14]; at 11.0 µM 56% | [15]; [17] 7% | [15]; at 50.0 µM 68.5% | [16]; at 1.2 µM 62%

CN(C)Cc1cc(N=Nc2ccc(Cl)cc2)ccc1OC(=O)c1ccccc1
inactive: [1]; at 1.2 µM 1% | [1]; at 3.7 µM 3% | [1]; at 11.0 µM 1% | [1]; at 33.0 µM 7% | [1]; at 100.0 µM 17% | [2]; at 1.2 µM 1% | [2]; at 3.7 µM 1% | [2]; at 11.0 µM 3% | [2]; at 33.0 µM 3% | [2]; at 100.0 µM -1% | [3]; at 1.2 µM 4% | [3]; at 3.7 µM 7% | [3]; at 11.0 µM 20% | [3]; at 33.0 µM 22% | [3]; at 100.0 µM 41% | [4]; at 1.2 µM 0% | [4]; at 3.7 µM 1% | [4]; at 11.0 µM 5% | [4]; at 33.0 µM 48% | [5]; at 1.2 µM 1% | [5]; at 3.7 µM 1% | [5]; [17] -10% | [5]; at 11.0 µM 1% | [5]; at 33.0 µM 5% | [5]; [18] 10% | [5]; at 100.0 µM 11% | [6]; at 1.2 µM -3% | [6]; at 3.7 µM 3% | [6]; [17] -2% | [6]; at 11.0 µM -2% | [6]; at 33.0 µM 3% | [6]; [18] 47% | [6]; at 100.0 µM 42% | [7]; at 1.2 µM -1% | [7]; at 3.7 µM -2% | [7]; at 11.0 µM 1% | [7]; at 33.0 µM 14% | [7]; at 100.0 µM 51% | [8]; [17] 38% | [8]; [18] 48% | [9]; at 1.2 µM 3% | [9]; at 3.7 µM -1% | [9]; at 11.0 µM 1% | [9]; at 33.0 µM 0% | [9]; at 100.0 µM 5% | [10]; [17] -20% | [10]; [18] 51% | [11]; at 1.2 µM -2% | [11]; at 3.7 µM -2% | [11]; [17] -15% | [11]; at 11.0 µM -4% | [11]; at 33.0 µM 5% | [11]; [18] 54% | [11]; at 100.0 µM 23% | [12]; at 1.2 µM 1% | [12]; at 3.7 µM 2% | [12]; at 11.0 µM 6% | [12]; at 33.0 µM 21% | [12]; at 100.0 µM 52% | [13]; at 1.2 µM 2% | [13]; at 3.7 µM 2% | [13]; at 11.0 µM 4% | [13]; at 33.0 µM 31% | [13]; at 100.0 µM 67% | [14]; at 1.2 µM 0% | [14]; at 3.7 µM 5% | [14]; at 11.0 µM 9% | [14]; at 33.0 µM 42% | [15]; [17] -9% | [15]; [18] 61% | [16]; at 1.2 µM 1% | [16]; at 3.7 µM 1% | [16]; at 11.0 µM -16% | [16]; at 33.0 µM 17% | [16]; at 100.0 µM 58%
active: [4]; at 100.0 µM 82% | [5]; at 50.0 µM 90.3% | [6]; at 50.0 µM 97.2% | [8]; at 50.0 µM 98.3% | [10]; at 50.0 µM 97% | [11]; at 50.0 µM 98.5% | [14]; at 100.0 µM 74% | [15]; at 50.0 µM 98.5%
